Test results: PubChem BioAssay (EPA / NIEHS)
Inconclusive results are not listed. Activity calls are given as the source filed them. How the source made its calls: active means hit-call score of the fitted dose curve at least 0.9, where 1 is the maximum; inconclusive means response in the unintended direction; inactive means score below 0.9.

What follows are compounds tested against human Vitamin D Receptor (VDR), VDR (gene 7421) (UniProt P11473) (assay: ATG_VDR_TRANS: Attagene TRANS-FACTORIAL HepG2 Assay for human Vitamin D Receptor (VDR) (AID 2283022)).
Method: ATG_TRANS is a cell-based, multiplexed-readout assay that uses HepG2, a human liver cell line, with measurements taken at 24 hours after chemical dosing in a 24-well plate.ATG_VDR_TRANS is one of 30 assay component(s) measured or calculated from the ATG_TRANS assay. It is designed to make measurements of mRNA induction, a form of inducible reporter, as detected with fluorescence intensity signals by Reverse transcription polymerase chain reaction (RT-PCR) and Capillary electrophoresis technology.Data from the assay component ATG_VDR_TRANS was analyzed into 1 assay endpoint. This assay endpoint, ATG_VDR_TRANS, was analyzed in the positive analysis fitting direction relative to DMSO as the negative control and baseline of activity. Using a type of inducible reporter, measures of mRNA for gain-of-signal activity can be used to understand the reporter gene at the transcription factor-level as they relate to the gene VDR. Furthermore, this assay endpoint can be referred to as a primary readout, because this assay has produced multiple assay endpoints where this one serves a reporter gene function. To generalize the intended target to other relatable targets, this assay endpoint is annotated to the nuclear receptor intended target family, where the subfamily is non-steroidal.
Human liver HepG2 cells are transiently transfected with multiple reporter transcription units (MRTUs) in 6-well plates using FuGene 6 reagent (Roche; 3 ml FuGene/1 mg DNA). The MRTU constructs are regulated by a cis-regulating element (promoter). […] A major difference between the CIS and TRANS system is that in CIS activities of endogenous TFs are measured, whereas the TRANS assay evaluates changes in activities of exogenous, chimeric NR-Gal4 proteins. […] At the end of 24 hour incubation, total RNA was isolated using TriZol reagent (Invitrogen). The isolated RNA is then reverse-transcribed using oligo(dT) primer and Mo-MLV reverse transcriptase (Invitrogen) with DNAse I (Ambion) treatment for 30 min. The one-tenth of the produced cDNA was amplified by PCR using Taq DNA polymerase (Invitrogen) and two reporter sequence-specific primers. The PCR products were fluorescently labeled by primer extension with 6-arboxyfluorescein (6-FAM) 5'-labeled reporter sequence-specific primer (2 min at 95 C, 20 s at 68 C and 10 min at 72 C) and these products were digested with 5U of HpaI (New England Biolabs) for 2h at 37 C. The fragments were purified using Qiaquick PCR columns (Qiagen), analyzed on an ABI 3130xL genetic analyzer (Applied Biosystems) with peak positions identified by using a set of X-rhodamine (ROX)-labeled MapMarker1000 molecular weight standards (BioVentures). The raw capillary electrophoresis data was processed using Attagraph software (Attagene).

Sequence of human Vitamin D Receptor (VDR), VDR (gene 7421) (P11473 whole entry, looked up): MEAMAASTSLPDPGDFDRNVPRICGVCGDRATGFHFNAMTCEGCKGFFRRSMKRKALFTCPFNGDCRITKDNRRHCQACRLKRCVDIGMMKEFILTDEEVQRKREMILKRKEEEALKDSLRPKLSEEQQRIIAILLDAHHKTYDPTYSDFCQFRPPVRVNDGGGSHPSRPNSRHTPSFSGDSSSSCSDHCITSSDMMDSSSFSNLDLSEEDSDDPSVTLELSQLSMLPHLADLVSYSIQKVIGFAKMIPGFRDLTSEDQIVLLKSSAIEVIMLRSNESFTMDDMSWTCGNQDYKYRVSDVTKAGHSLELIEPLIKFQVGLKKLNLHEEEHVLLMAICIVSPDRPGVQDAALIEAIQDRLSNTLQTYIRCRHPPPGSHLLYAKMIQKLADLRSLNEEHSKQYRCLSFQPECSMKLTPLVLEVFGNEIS

outcome, inactive:
CC(C)C(OC(=O)c1ccccc1)C(C)(C)COC(=O)c1ccccc1 (stereo not given)
COC(CC(C)CCCC(C)(C)O)OC (stereo not given)
CC(=O)O[C@@H]1CC2CCC1(C)C2(C)C (stereo not given in full)
C1=CC2C3C=CC(C3)C2C1 (stereo not given)
CCCCCCCCCCCCCCN(CCO)CCO
CCC1(c2ccccc2)C(=O)NCNC1=O
Cc1cc(=O)oc2cc(N(C)C)ccc12
CCCCCCCCCCCCN1CCCCCC1=O
CS(=O)(=O)c1ccc(Cl)cc1
CC(C)CC(C)CC(O)CC(C)C (stereo not given)
Cc1ccc(C)o1
N#Cc1ccc(CC(=O)c2cccc(C(F)(F)F)c2)cc1
CCCCCCCCCCCCCC(=O)OCC(O)CO (stereo not given)
CCCCCCC(C)Nc1ccc(Nc2ccccc2)cc1 (stereo not given)
C[C@H]1C[C@@H](O)CC(C)(C)C1
C=C(CC(=O)O)C(=O)O
NC1CCCCC1N (stereo not given)
CCC(C)c1cc([N+](=O)[O-])cc([N+](=O)[O-])c1OC(=O)OC(C)C (stereo not given)
CCCC(=O)c1ccccc1
COC(=O)Nc1ccc(Cl)c(Cl)c1
Cc1c(Cl)cccc1[N+](=O)[O-]
CC(C)NCC(O)COc1ccc(CC(N)=O)cc1 (stereo not given)
CC(=O)Nc1ccc(C(=O)CCl)cc1
Cc1cccc(Nc2ccccc2)c1
O=C1NC2NC(=O)NC2N1 (stereo not given)
CN1CCOCC1
COc1cc(C(C)C)ccc1C
OC[C@H]1O[C@@H](Oc2ccc(O)cc2)[C@H](O)[C@@H](O)[C@@H]1O
COc1ccc(CCN2CCC(Nc3nc4ccccc4n3Cc3ccc(F)cc3)CC2)cc1
CCC(Cl)C(Cl)C(Cl)CC(Cl)C(Cl)C(C)Cl (stereo not given)
CCc1cc(C(C)(C)C)c(O)c(C(C)(C)C)c1
CC(=O)O[C@H]1C[C@@H]2CC[C@@]1(C)C2(C)C
CCCCN(CCCC)C(=O)N(CCCC)CCCC
CN1C(=O)c2ccccc2C1=O
CCOC(=O)c1ccc(N)cc1
O=C(CS)OCCOC(=O)CS
Cc1ccc(N)c(S(=O)(=O)O)c1
CCCCCCCC(=O)OCCCCCC
C=C(C)[C@@H]1CC=C(C)C(=O)C1
COc1cc(Cl)c(OC)cc1N
